Bioassay records from PubChem.
KB-V1 cytotox – KB-V1 MDR subline cytotoxicity | 400,000 compounds, 3.4% hits | KB-V1 MDR cells viability, CellTiter-Glo, 72 h | Potency, µM (doses to about 46.1 µM), most hits filed as cytotoxic; further: nearly all actives have a fitted effect of over 60% in size
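qHTS viability screen in drug-selected KB-V1 MDR cells: 72 h compound treatment at 37 degrees C, ATP luminescence end point.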
TDP1 cell CPT – DT40-hTDP1 cell growth loss with CPT; chicken DT40 Tdp1-/-;hTDP1 cells + 20 nM CPT, ATP luminescence, 48 h; Potency, µM (titrated, usually from 46.2 µM), inactives show at the highest dose activity change, negative = growth inhibition, hits mostly inhibitors; 420,000 compounds, 12% hits; AID 686979; further: nearly all actives have a fitted effect of over 55% in size
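Chicken DT40 Tdp1-/- cells complemented with human TDP1, 400 cells/well, exposed to compounds plus 20 nM camptothecin for at least 48 h at 37 C; viability read as ATP content by CellTiter-Glo luminescence.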
DT40 TDP1 no CPT – qHTS for Inhibitors of human tyrosyl-DNA phosphodiesterase 1 (TDP1): qHTS in cells in absence of CPT. DT40 Tdp1-/- hTDP1 cells, no CPT, ATP luminescence, 48 h. Potency, µM (top dose mostly 46.2 µM), without a hit: at the highest dose activity change, negative = growth inhibition, actives largely listed as inhibitors. 420,000 compounds, 15% hits. AID 686978, 2013; further: nearly all actives have a fitted effect of over 55% in size
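Chicken DT40 Tdp1-/- cells complemented with human TDP1, screened without camptothecin (DMSO vehicle only), 400 cells/well. Compounds pin-transferred, cells incubated at 37 °C for at least 48 hr. Growth read as ATP-dependent luminescence (CellTiter-Glo, 30 min at RT).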
HT1080 IDH1KD tx – kills HT-1080 cells with IDH1 knockdown. HT-1080 IDH1 knockdown viability, ATP luminescence, 48 h. Potency, µM (doses to about 46.1 µM), for the others: at the highest dose activity, negative = toxicity, hits mostly cytotoxic. 360,000 compounds, 2% hits;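 further: 0% = DMSO wells and -100% = cell-free medium wells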
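HT-1080-IDH1KD cells (IDH1 knocked down), 750/well in RPMI with 5% FBS, treated with compound 48 h at 37 degrees C. Viability by CellTiter-Glo luminescence, normalised to DMSO and no-cell wells; concentration-response curves classed.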
HT1080-NT tox – kills 2HG-producing HT-1080-NT fibrosarcoma cells | Potency, µM (top dose mostly 46.1 µM), for inactives: at the top dose activity, negative = less viability, usual class: cytotoxic | AID 686970 | HT-1080-NT fibrosarcoma viability, CellTiter-Glo ATP luminescence, 48 h | 360,000 compounds, 1.6% hits;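 further: NT is the 2HG producing partner of a matched IDH1 knockdown line; 0% = DMSO-treated cells and -100% = media-only wells without cells; nearly all actives have a fitted effect of over 55% in size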
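HT-1080-NT fibrosarcoma cells (2HG-overproducing), 750 cells/well in RPMI with 5% FBS, dosed after 2 h and incubated 48 h at 37C. CellTiter-Glo luminescence normalized to DMSO and no-cell wells; concentration-response curves fitted and classed.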
KB-3-1 tox – KB-3-1 parental cell cytotoxicity | KB-3-1 viability, CellTiter-Glo ATP luminescence, 72 h | Potency, µM (highest dose often 46.1 µM), most hits filed as cytotoxic | 400,000 compounds, 1.4% hits; further: nearly all actives have a fitted effect of over 60% in size
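Multi-concentration cytotoxicity screen in KB-3-1 cells grown in DMEM lacking phenol red with 10% FBS. After 72 h at 37 °C with compound, ATP-dependent luminescence was recorded.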
* marks the source's active call; other numbers are inactive results; i = inactive; ? = inconclusive; nt = not tested or not shown; ! = not active in a repeat; [ ] = another dose, or the depositor's remark. The list is not random: actives were taken first. Their share in the collection is about 19%. The call rests on the fitted dose curve; in most records, active means well fitted curve in the direction sought with a large enough effect; inconclusive means small, poorly fitted or top-dose-only effect, or another doubt; inactive means no such curve, though single readings can be large; an effect the other way counts as inactive or inconclusive. Unless noted, on the % scale 0 is the no-effect control and ±100 the full control effect; potency means the concentration at half of the fitted maximal effect.

SMILES	KB-V1 cytotox	TDP1 cell CPT	DT40 TDP1 no CPT	HT1080 IDH1KD tx	HT1080-NT tox	KB-3-1 tox
CC(C)c1cccc(O)c(=O)c1	i	6.5µM*!	22µM*	-22%	-21%	?
O=C(CNC(=O)c1cccc(S(=O)(=O)N2CCc3ccccc32)c1)Nc1ccccc1Br	9.2µM*	?	?	-13%	-7%	i
Cc1cc(C)nc(N2CCCC(C(=O)Nc3nc4ccc(S(C)(=O)=O)cc4s3)C2)n1 (stereo not given)	?	?	?	?	-25%	?
COc1ccc(OC(=O)Nc2ccc([N+](=O)[O-])cc2OC)cc1	i	-29%	?	?	?	i
CN(C)CCCCCCN(C)C (tested in a mixture with another compound)	nt	-6%	3%	nt	nt	nt
Cc1ccccc1NC(=O)c1cc(-c2ccccc2)n(CCCN2CCOCC2)c1C	i	-2%	0%	-1%	-20%	i
CCOC(=O)Cn1cc(C(=O)c2ccccc2F)c2ccccc21	i	?	-20%	4%	5%	i
CCOC(=O)C(NC(=O)CC)(Nc1ccc(C(O)(C(=O)OCC)C(F)(F)F)cc1C)C(F)(F)F (stereo not given)	i	-18%	-13%	-5%	-4%	i
O=C1Nc2ccc(Cl)cc2C(c2ccccc2Cl)=NC1O (stereo not given)	nt	?	-95%	nt	nt	nt
Cc1cccc(-n2nc(C)c(C(=O)N3CCN(c4ccccc4)CC3)c2-n2cccc2)c1	i	16µM*	21µM*	nt	nt	i
CCn1c(C)c(C(=O)NCCc2ccccc2)c2cc(OC)ccc21	i	-3%	-22%	-11%	-1%	i
CCS(=O)(=O)N1Cc2cc(C(=O)N(C)C)nc(-c3cccc(-c4ccc(F)cc4)c3)c2[C@@H]1CCO	i	1%	-25%	-1%	1%	i
COP(=O)(OC)c1nc(-c2ccccc2)oc1NCc1ccccc1	i	-12%	?	-9%	-12%	i
O=C(NN=Cc1ccc(N(CCCl)CCCl)cc1Cl)c1cccnc1	i	?	23µM*	-16%	-11%	i
COc1cccc(N2C(=O)/C(=C/c3ccc(C)o3)C(=O)NC2=S)c1	i	15µM*	15µM*	-3%	-1%	?
O=C(Cc1cc(=O)oc2cc(O)ccc12)NN=Cc1ccc(N(CCCl)CCCl)cc1	i	?	?	-29%	-29%	i
CC1Cc2ccccc2CN1 (stereo not given)	i	-5%	5%	nt	nt	i
CN(C)C(=O)Oc1cccc(-c2cn3cc(Cl)ccc3n2)c1	13µM*	-30%	-27%	-1%	8%	i
Cc1cc(N(C)C)ccc1N=Nc1ccc(N)cc1	i	?	13µM*	?	?	i
Cc1nc(C)n(CC(O)COc2ccc3cc(Br)ccc3c2)n1 (stereo not given)	i	?	?	?	-6%	i
Cc1ccc(C(=O)Nc2nc3ccccc3[nH]2)cc1	?	?	18µM*	?	?	?
O=C1C[C@@H]2OCC=C3CN4CC[C@]56c7ccccc7N1[C@H]5[C@H]2[C@H]3C[C@H]46	nt	nt	-18%	nt	nt	nt
CCn1c(P(C)(=O)O)nc2ccccc21	i	-7%	-20%	6%	9%	i
O=C1NC(=S)NC(=O)C1Cc1ccccc1	i	0%	-8%	0%	3%	i
CCn1cc(C(=O)NCCc2ccc(Cl)cc2)c(=O)c2cc(S(=O)(=O)N(C)C3CCCCC3)ccc21	i	?	?	nt	nt	i
SMILES	KB-V1 cytotox	TDP1 cell CPT	DT40 TDP1 no CPT	HT1080 IDH1KD tx	HT1080-NT tox	KB-3-1 tox
CC(C)[C@@H]1CN[C@H](C(=O)O)[C@@H]1CC(=O)O	nt	-1%	-16%	nt	nt	nt
CN(C)c1ccc(/C=C/c2cc[n+](C)c3ccccc23)cc1	16µM*!	0.41µM*	0.23µM*	7.3µM*	?	2.9µM*!
COc1cccc(OC)c1C1=NCC(=O)Nc2c1oc1ccc(Br)cc21	?	0.92µM*	0.92µM*	2.9µM*	?	i
CCOc1ccc(Cn2c(=O)oc3ccc(C)cc32)cc1OC	?	?	?	-9%	-23%	i
CCOC(=O)C1=C(NC(=S)NC(=O)c2ccccc2)c2ccccc2CC12CCCC2	?	16µM*	18µM*	?	?	?
COc1ccc2nc(N3CCN(C(=O)CS(=O)(=O)c4ccc(C)cc4)CC3)sc2c1	nt	12µM*	13µM*	nt	nt	nt
CCc1ccc(NC(=O)c2ccc(F)c(S(=O)(=O)N3CCC4(CC3)OCCO4)c2)cc1	nt	?	21µM*	nt	nt	nt
COc1ccc(-c2nn(-c3ccccc3)cc2C(=O)N2c3ccc(C)cc3C3CN(C)CCC32)cc1 (stereo not given)	i	?	26µM*	23µM*	nt	i
Cc1ccc(Cl)cc1NC(=O)Cn1c(=O)oc2cc(S(=O)(=O)N3CCCCCC3)ccc21	i	15µM*	16µM*	nt	nt	i
CCN1C(=O)c2ccccc2Sc2ccc(NC(=O)Nc3ccc(Br)c(C)c3)cc21	?	?	?	nt	nt	i
COc1ccc2c(c1)C(c1ccc(N(CCCl)CCCl)cc1)=NCC2	i	16µM*	13µM*	26µM*	?	i
COc1ccc(CC(=O)N2CCN(C)CC2)cc1	i	8%	10%	1%	-10%	i
CCC1(O)CCC2C3CCC4=CC(=O)CCC4C3CCC21CC (stereo not given)	?	23µM*	21µM*	1%	3%	i
Cc1cc(N(CCCl)CCCl)ccc1C=NNC(=O)c1cccnc1	i	10µM*	?	-9%	2%	i
Cc1ccc2c(c1)C1CN(C)CCC1N2 (stereo not given)	nt	6%	?	nt	nt	nt
CCCCC[C@@H]1CCCCC[C@@H](O)C[C@@H](O)[C@H](O)/C=C/C(=O)O1	i	-25%	?	0%	-22%	i
